Compound activity: PubChem, The Scripps Research Institute Molecular Screening Center
MITF primary – inhibitors of human MITF. O75030. AlphaScreen MITF homodimerization, bead proximity signal. inhibition, % at 2.6 µM. 650,000 compounds, 0.91% hits. AID 1259374; in the data active means inhibition above about 50%;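 further: 0% = vehicle wells with protein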
GPR151 ag – human GPR151 activation. Q8TDV0. PathHunter beta-arrestin GPR151 cells, luminescence. activation, % at 11.2 µM. 650,000 compounds, 1% hits. AID 1508602; in the data active means activation above about 4.9%;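 further: 0% = median of compound wells and 100% = cells with positive control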
TEAD-YAP inh – TEAD-YAP interaction inhibition; HEK-TIYL cells, TEAD-Gal4/YAP UAS-luciferase luminescence; inhibition, % at 9.12 µM; 640,000 compounds, 1.4% hits; AID 1259422; in the data active means inhibition above about 32%;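 further: 0% = median of test compound wells and 100% = reference inhibitor wells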
FBW7 act – activators of human E3 ligase FBW7; normalized activity (activation), % at 26.1 µM; 650,000 compounds, 0.13% hits; AlphaScreen FBW7–phospho-cyclin E peptide binding, activator screen; in the data active means normalized activity above about 1.9%;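 further: purified mutant Fbw7 with reduced substrate affinity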
Target sequence (Q969H0 whole entry, looked up): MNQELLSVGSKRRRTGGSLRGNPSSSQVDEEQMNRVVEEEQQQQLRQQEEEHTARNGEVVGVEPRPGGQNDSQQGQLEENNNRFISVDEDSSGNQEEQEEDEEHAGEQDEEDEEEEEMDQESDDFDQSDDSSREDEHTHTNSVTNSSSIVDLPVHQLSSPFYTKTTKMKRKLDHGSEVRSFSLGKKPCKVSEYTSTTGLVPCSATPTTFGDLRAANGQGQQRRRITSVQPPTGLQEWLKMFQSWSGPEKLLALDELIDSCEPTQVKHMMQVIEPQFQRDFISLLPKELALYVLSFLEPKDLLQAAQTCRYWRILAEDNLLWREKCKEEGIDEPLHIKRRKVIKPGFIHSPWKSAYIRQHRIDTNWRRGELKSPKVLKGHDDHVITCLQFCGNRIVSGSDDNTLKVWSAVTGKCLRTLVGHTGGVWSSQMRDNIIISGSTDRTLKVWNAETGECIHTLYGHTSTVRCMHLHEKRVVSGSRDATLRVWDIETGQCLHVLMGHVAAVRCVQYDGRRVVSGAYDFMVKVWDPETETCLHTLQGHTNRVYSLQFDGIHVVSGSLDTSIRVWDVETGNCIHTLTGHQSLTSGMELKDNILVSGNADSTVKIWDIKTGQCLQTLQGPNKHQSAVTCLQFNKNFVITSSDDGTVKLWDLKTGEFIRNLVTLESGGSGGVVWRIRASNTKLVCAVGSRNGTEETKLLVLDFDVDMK
MITF inh conf – human MITF inhibition, confirmation; shares compounds with MITF primary; AlphaScreen MITF homodimerization, biotin/His-MITF beads; inhibition, % at 2.6 µM; 4,700 compounds, 16% hits; AID 1259372;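 active means inhibition above a cutoff derived from the DMSO control wells, cut at about 28% in these data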;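 further: 0% = MITF dimer wells with DMSO only; inhibitors lower the bead chemiluminescence by keeping MITF from dimerizing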
AS interf DR – AlphaScreen optical interference, dose response counter-screen. shares compounds with MITF primary. 480 compounds, 6% hits. AlphaScreen optical interference counterscreen, cell-free. AID 1259373. IC50, µM; call rule not given here
AlphaScreen intf2 – counter-screen: compounds optically interfering with AlphaScreen; shares compounds with MITF primary; LysRS AlphaScreen counterscreen, signal interference, triplicate; inhibition, % at 2.6 µM; 4,700 compounds, 7.6% hits;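 active means inhibition above a cutoff derived from the DMSO control wells, cut at about 30% in these data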
The depositor's hits bear a star; nt = no result given. Sampled rows, rich in hits. Any-hit rate of the full collection: about 3.5%.

SMILES	MITF primary	GPR151 ag	TEAD-YAP inh	FBW7 act	MITF inh conf	AlphaScreen intf2	others
CCN(c1ccccc1)S(=O)(=O)c1ccc(F)c(C(=O)Nc2cc(C)ccc2C)c1	0.6	-0.1	-2.0	-0.1	nt	nt
COCCCNCCCOc1ccc(C(C)(C)c2ccccc2)cc1	76.2*	0.2	4.8	-0.1	2.1	4.9
Cc1nc(NCCCN2CCOCC2)c2cc(-c3ccccc3)sc2n1	55.2*	-0.4	-13.2	0.0	6.1	6.4
COc1cc(OC)c(CN2CCCC(CO)C2)cc1Br (stereo not drawn)	54.7*	0.3	4.6	0.2	1.3	6.3
C=CCc1cccc(C)c1OCCCN1CCCC1	56.7*	-0.2	7.6	0.7	15.9	15.6
O=C(Nn1c(SCc2cccc([N+](=O)[O-])c2)nc2ccccc2c1=O)c1ccccc1	9.2	1.9	-34.9	0.1	nt	nt
O=C1C2C3C=CC(C3)C2C(=O)N1c1ccc2c(c1)CCC2 (stereo not drawn)	79.4*	0.3	-4.6	0.1	4.5	11.7
CCCNC(=O)c1cc(Nc2cccc(N(C)C)c2)nc2ccccc12	-6.8	-1.6	3.6	-0.1	nt	nt
O=C(O)c1cc(S(=O)(=O)Nc2ccc(-n3cnnn3)cc2)ccc1O	53.2*	-0.4	-1.3	-0.1	40.7*	13.7	AS interf DR=>7.18
O=C(NCC1CCCN(Cc2cccn2-c2cccnc2)C1)c1n[nH]c2ccccc12 (stereo not drawn)	-2.4	-1.7	-6.5	-0.2	nt	nt
Cc1ccc(OCC(=O)Nc2ccc(F)c([N+](=O)[O-])c2)cc1C	-8.1	0.5	12.8	-0.2	nt	nt
CCc1ccccc1OC[C@@H](O)CNC1CCCc2ccccc21 (stereo partly drawn)	12.9	0.7	nt	-0.1	nt	nt
COc1cccc(NC(=O)c2sc3nc(N)c(C#N)c(-c4ccc(C(C)C)cc4)c3c2N)c1	52.0*	1.4	-5.3	0.0	-2.5	-8.5
C=C(C)Cn1c(SCc2ccccc2)nc2ccccc2c1=O	-7.4	-0.1	-0.3	-0.1	nt	nt
Cn1c(-c2ccc(F)cc2)cnc1NCc1ccc(F)cc1	52.6*	-0.3	7.9	0.1	-3.0	0.0
CCOC(=O)c1[nH]c2c(c1C)C(=O)CC(c1ccc(OCC)c(OC)c1)C2 (stereo not drawn)	-9.4	-0.3	6.2	0.0	nt	nt
Cc1nc(NCc2ccco2)c2c(C)c(C)sc2n1	59.3*	-1.3	42.6*	-0.1	13.3	29.2
CCOC(=O)c1ccc(S(=O)(=O)N2CCCCC2)cc1	-2.4	0.7	4.2	-0.1	nt	nt
Cn1c2c(c(=O)n(C)c1=O)C(C(F)(F)F)(C(F)(F)F)N=C(c1ccccc1)N2	1.3	2.9	2.4	-0.1	nt	nt
O=C(NCCC1=CCCCC1)C1(c2cc(-c3ccccc3F)on2)CC1	-2.6	-1.0	-23.1	-0.1	nt	nt
COc1ccc(/C(C)=N/Nc2ccc([N+](=O)[O-])cc2S(=O)(=O)N2CCOCC2)cc1	-4.6	1.2	0.2	-0.1	nt	nt
CCC(C)c1ccccc1OCCN1CCOCC1 (stereo not drawn)	83.6*	0.9	9.2	0.1	16.7	0.6
O=C(NCc1ccc(F)cc1)c1cnc(N2CCN(c3ccccn3)CC2)c2ccccc12	0.6	-0.8	8.5	-0.1	nt	nt
CCN(CC(=O)Nc1ccccc1C(F)(F)F)CC(=O)NC1CCCc2ccccc21 (stereo not drawn)	81.3*	-0.5	-5.7	-0.4	0.9	3.1
CCOc1ccc(OCCSc2nc3ccccc3n2CCOc2ccc(C)cc2)cc1	-0.5	0.1	-0.1	0.7	nt	nt
SMILES	MITF primary	GPR151 ag	TEAD-YAP inh	FBW7 act	MITF inh conf	AlphaScreen intf2	others
COc1cc(CNCc2ccccc2C(F)(F)F)cc(OC)c1OC	64.6*	2.2	-1.3	0.1	-7.3	4.6
CC(C)c1ccc(NC(=O)COc2ccc(C(C)C)cc2)cc1	0.1	2.1	7.9	0.1	nt	nt
Cc1ccccc1C(=O)Nc1ccc2nc(SCC(=O)NC(C)c3ccccc3)sc2c1 (stereo not drawn)	7.7	-0.4	-17.5	0.1	nt	nt
O=C(CNCC1CCCCC1)Nc1ccc(CN2CCCCC2)cc1	63.3*	-0.5	-0.8	0.0	9.8	14.3
Cc1nccn1-c1ccc(NC(=O)C2CCCN(Cc3ccc4nsnc4c3)C2)cc1 (stereo not drawn)	8.6	1.9	30.2	0.1	nt	nt
Fc1ccccc1CN1CCN(Cc2cccc3ccccc23)CC1	73.8*	-0.7	-11.8	-0.2	18.9	-3.8
Cc1cccc(N2CCN(C(=O)/C=C\C(=O)O)CC2)c1C	69.0*	-1.7	0.5	-0.5	53.5*	10.5	AS interf DR=>6.48
O=[N+]([O-])c1cccc(CN2CCC(N3CCCCC3)CC2)c1	57.1*	-1.0	-38.1	0.3	-13.9	-5.0
COC(=O)C(=O)Nc1nnc(C2CCCCC2)s1	67.0*	-0.8	-3.7	-0.1	8.9	13.5
O=C(Cc1noc2ccccc12)N1CCN(c2ccc(-c3ccccn3)nn2)CC1	125.8*	-2.6	21.0	-1.5	112.0*	100.6*
O=C(CN1CCN(Cc2nc(-c3ccc(F)cc3)cs2)CC1)NCc1ccco1	70.1*	0.8	-11.8	-0.4	18.1	4.0
O=C1N[C@H](Cc2ccc(O)cc2)C(=O)N2CCN(C(=O)NC3CCCCC3)C[C@H]12	76.4*	0.4	7.1	-0.5	70.0*	-8.6	AS interf DR=>6.48
Oc1c(C(Nc2ccc(F)cc2)c2ccncc2)ccc2cccnc12 (stereo not drawn)	61.0*	-1.3	-3.1	-2.1	nt	nt
CCn1nc2c3c(C)c(C)sc3nc(C(C)C)n2c1=O	4.7	1.8	6.3	-0.1	nt	nt
CCOC(=O)c1ccoc1CN1CCN(C/C=C/c2ccccc2)CC1	78.6*	-0.8	-4.9	-0.2	15.7	-1.2
CN1C(=O)C(=Cc2ccccc2OCC(=O)Nc2ccccc2)C(=O)N(C)C1=S	6.2	-2.5	-13.0	0.8	nt	nt
C(=N\Nc1cccc2cccnc12)/c1ccccn1	38.2	-3.3	24.1	0.0	nt	nt
CCCCCCCc1ccc(-c2nc(-c3ccc(Br)cc3)no2)cc1	13.9	-1.7	-17.3	0.7	nt	nt
Cc1occc1C(=O)N1CCC2(CC1)CC2C(=O)NCC1(c2ccccc2)CCOCC1 (stereo not drawn)	-12.2	1.0	-4.8	-0.2	nt	nt
O=C(Cn1cnc2ccccc21)NCCOc1ccc(F)cc1	-1.4	-0.6	6.2	0.1	nt	nt
Cc1nn(-c2ccccc2)c(Cl)c1C(=O)Nc1ccccc1Cl	8.4	0.0	-45.4	0.0	nt	nt
CCOC(=O)c1c(NC(=O)c2ccc(S(=O)(=O)N(C)c3ccccc3)cc2)sc2c1CCN(C(=O)OCC)C2	1.4	1.1	1.9	0.2	nt	nt
Fc1cccc(F)c1CN1CCN(Cc2ccc3c(c2)OCO3)CC1	59.2*	0.0	3.0	-0.2	-9.3	-5.6
CCSc1nc2c(c(=O)[nH]1)C(c1ccc(O)c(OC)c1)C1=C(CCCC1=O)N2 (stereo not drawn)	60.5*	-1.1	0.6	0.2	0.0	7.9
CCN1CCN(C(=O)C(c2ccccc2)c2ccccc2)CC1	-4.4	-1.8	2.0	0.0	nt	nt
O=S(=O)(c1ccccc1)N1CCN(Cc2ccccc2Br)CC1	72.9*	0.0	6.2	0.0	10.1	15.7
